TDP1 cell CPT: DT40-hTDP1 cell growth loss with CPT | actives 12% (n = 420,000) | Potency, µM (titrated, usually from 46.2 µM), for the others: top-dose activity change, negative = growth inhibition, usual class: inhibitors | chicken DT40 Tdp1-/-;hTDP1 cells + 20 nM CPT, ATP luminescence, 48 h; further: potency means the concentration at half of the fitted maximal effect; nearly all actives have a fitted effect of over 55% in size
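Chicken DT40 Tdp1-/- cells stably complemented with human TDP1 were seeded at 400 cells/well in medium containing 20 nM camptothecin, exposed to pin-transferred compounds, and grown at 37 °C for at least 48 hr. Viability was read as ATP luminescence.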
RORg inh: inhibitors of mouse ROR gamma transcriptional activity | P51450 | AID 2551 | actives 5.4% (n = 310,000) | Drosophila S2 Gal4-RORgamma UAS-luciferase reporter, 20 h | Potency, µM (titrated, usually from 53.6 µM), without a hit: top-dose activity change, negative = inhibition, most hits filed as inhibitors; further: potency means the concentration at half of the fitted maximal effect; nearly all actives have a fitted effect of over 60% in size
Target sequence (P51450 whole entry, looked up, the tested form may be a part): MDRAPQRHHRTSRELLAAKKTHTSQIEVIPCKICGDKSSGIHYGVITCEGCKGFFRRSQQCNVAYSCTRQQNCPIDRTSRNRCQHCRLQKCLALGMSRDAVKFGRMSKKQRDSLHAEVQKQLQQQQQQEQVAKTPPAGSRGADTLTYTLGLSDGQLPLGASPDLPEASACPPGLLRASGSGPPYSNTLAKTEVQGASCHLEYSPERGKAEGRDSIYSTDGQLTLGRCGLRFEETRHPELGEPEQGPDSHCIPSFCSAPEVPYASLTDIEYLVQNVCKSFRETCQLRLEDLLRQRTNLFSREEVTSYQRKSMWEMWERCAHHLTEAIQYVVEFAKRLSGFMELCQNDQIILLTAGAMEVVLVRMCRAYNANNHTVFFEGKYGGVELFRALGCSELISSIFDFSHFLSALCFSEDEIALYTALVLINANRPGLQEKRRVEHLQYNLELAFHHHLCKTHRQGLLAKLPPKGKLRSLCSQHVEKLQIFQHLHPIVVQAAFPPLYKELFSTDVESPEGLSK
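Using a luciferase readout, inhibitors were identified by reduced reporter activity in Drosophila cells coexpressing a copper-inducible Gal4–ROR gamma fusion and UAS-driven Photinus luciferase, incubated 20 hr after 700 uM copper sulfate.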
Gal4-VP16 FLuc: inhibits Gal4-VP16 luciferase reporter, ROR gamma counter-screen | actives 3.5% (n = 310,000) | Potency, µM (highest dose often 53.6 µM), without a hit: at the highest dose activity, negative = inhibition, usual class: inhibitors | Drosophila S2 Gal4-VP16 UAS-luciferase, luminescence, 20 h;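 further: Gal4-VP16 expression switched on by copper sulfate through the metallothionein promoter; potency means the concentration at half of the fitted maximal effect; nearly all actives have a fitted effect of over 50% in size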
ELG1 repair inh: ELG1-dependent DNA repair inhibition | HEK293T ELG1-luciferase reporter, luminescence, 16 h; DNA damage induced by 5-fluorouridine | Potency, µM (series often up to 46.1 µM), inactives show top-dose activity change, negative = inhibition, actives largely listed as inhibitors | actives 2.3% (n = 330,000) | AID 504467; further: potency means the concentration at half of the fitted maximal effect; nearly all actives have a fitted effect of over 55% in size
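Reporter activity after DNA damage by 5-fluorouridine is monitored. Compound-treated cells incubate 16 hr at 37 °C, then ONE-Glo is added for 30 min before luminescence reading.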
DT40 TDP1 no CPT: qHTS for Inhibitors of human tyrosyl-DNA phosphodiesterase 1 (TDP1): qHTS in cells in absence of CPT; Potency, µM (titrated, usually from 46.2 µM), for the others: at the top dose activity change, negative = growth inhibition, actives largely listed as inhibitors; actives 15% (n = 420,000); DT40 Tdp1-/- hTDP1 cells, no CPT, ATP luminescence, 48 h; AID 686978, 2013; further: potency means the concentration at half of the fitted maximal effect; nearly all actives have a fitted effect of over 55% in size
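Camptothecin absent (DMSO only). Human TDP1-complemented DT40 knockout cells, 400 cells/well, 37 °C for minimum 48 hr; ATP measured via CellTiter-Glo, 30 min dark incubation, luminescence.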
IL1B secr inh: inflammasome signaling inhibition, IL-1 beta readout | THP-1 LPS/ATP IL-1B secretion, AlphaLISA, 16 h; stronger effect = lower value | activity change, % at 57.5 µM | actives 4.7% (n = 360,000) | AID 743279; in the data active means activity change below about -50%; inconclusive means mostly about -30% to -49%
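THP-1 cells pretreated 1 hr with compounds (up to 57.5 uM final), then stimulated with LPS (250 ng/mL final) plus ATP (1.25 mM final); secreted IL-1B measured by AlphaLISA after 16 hr, decreased signal indicating inhibition.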
Numbers without * were called inactive; ? = inconclusive; / = not tested or not shown; [ ] = dose if it differs, or a comment. In the library only some 21% were active in any assay of this set; here they are far more common. Unless noted, the call rests on the fitted dose curve; in most records, active means well fitted curve in the direction sought with a large enough effect; inconclusive means small, poorly fitted or top-dose-only effect, or another doubt; inactive means no such curve, though single readings can be large; an effect the other way counts as inactive or inconclusive. On the % scale 0 is the no-effect control and ±100 the full control effect.

SMILES	TDP1 cell CPT	RORg inh	Gal4-VP16 FLuc	ELG1 repair inh	DT40 TDP1 no CPT	IL1B secr inh
CCc1nc2ccc(C(=O)Nc3cc(-c4ccccc4)ccc3OC)cn2c1N(CC)CCN(C)C	16µM*	/	/	/	18µM*	-14
Cc1ccc(S(=O)(=O)N2CCC(C(=O)Nc3ccc(C(C)C)cc3)CC2)cc1	23µM*	/	/	?	15µM*	-4
NNc1ccc([N+](=O)[O-])c2[nH][nH]c(=O)c12	-6%	/	/	/	1%	-30
O=C(N/N=C/c1cccs1)c1cc(-c2ccc3ccccc3c2)n[nH]1	?	3.2µM*	5µM*	-21%	21µM*	?
COc1cccc(CC(=O)Nn2c(C)nc3ccccc3c2=O)c1	7%	-38%	0%	?	-11%	0
O=c1[nH]c(=S)[nH]c2c1C(c1ccc(F)cc1)OC(CCOCc1ccccc1)C2 (stereo unspecified)	5%	/	/	/	-3%	16
CCN(C(=O)Cc1c(C(=O)O)c(C)cn1C)c1cccc(Cl)c1	-22%	/	/	/	-17%	/
Cc1nnc(N/N=C/c2ccco2)n1N	-6%	11µM*	13µM*	1%	5%	16
CCOc1ccc(C(=O)c2cn(Cc3ccccc3OC)c3cc4c(cc3c2=O)OCCO4)cc1	?	/	/	/	15µM*	/
COCCNC(=O)CCc1c(C)nc2nc(-c3cc(OC)cc(OC)c3)nn2c1C	3%	22%	0%	?	-19%	79
CCCCNC(=O)C[C@@H]1C[C@@]2(C(=O)OC)CC(C)(C)CC=C2N(Cc2ccc3c(c2)OCO3)C1=O	16µM*	/	/	/	?	-16
COc1cc(-c2noc(CCC(N)=O)n2)cc(OC)c1OC	/	-9%	-2%	0%	/	/
Cc1ccccc1-c1csc(C(C)(O)c2ccccc2)n1 (stereo unspecified)	-19%	/	/	/	-23%	0
CCCc1nc(SCC(=O)N2CCCc3ccccc32)c2c(=O)n(C)c(=O)n(C)c2n1	26µM*	?	?	?	23µM*	59
NC(=O)CSc1cn(Cc2ccccc2)c2ccccc12	?	43%	-6%	-3%	?	-65*
COc1ccc(NC(=O)C2CC3CCC2C3)c(OC)c1 (stereo unspecified)	-3%	/	/	/	3%	-22
Cc1oc(-c2cccc(Cl)c2)nc1CN1CCCC(C(=O)NCc2ccco2)C1 (stereo unspecified)	?	16%	15%	?	?	-4
O=C(COc1ccccc1)Nc1nnc(SCc2cc(=O)n3cc(Cl)ccc3n2)s1	3%	/	/	/	1%	/
COc1ccc(OC)c(S(=O)(=O)ON2C(=O)c3ccccc3C2=O)c1	2.3µM*	5.6µM*	7.9µM*	-1%	1.5µM*	-13
CC(NC(=O)C12CC3CC(CC(O)(C3)C1)C2)c1ccc(Cl)cc1Cl (stereo unspecified)	-18%	-24%	6%	-1%	-27%	11
O=C(NC1(C(F)(F)F)C(=O)Nc2c1c(=O)[nH]c(=O)n2-c1ccccc1)c1ccccc1Cl (stereo unspecified)	-15%	/	/	/	-20%	/
CCC(C)C(NC(=O)OC(C)(C)C)C(=O)NC1COC2CC(n3ccc(NC(C)=O)nc3=O)OC12 (stereo unspecified)	/	-14%	-3%	/	/	/
Cc1ccc(C2C3=C(CCCC3=O)N=C3c4ccccc4C(=O)C32)cc1 (stereo unspecified)	-1%	-24%	3%	?	?	-68*
Cc1[nH]n(-c2ccccc2)c(=S)c1C=Nc1ccc([N+](=O)[O-])cc1	13µM*	3.2µM*	7.1µM*	18%	23µM*	-6
Cn1nnnc1SCC(=O)N(C1CCCCC1)C1CCS(=O)(=O)C1 (stereo unspecified)	7%	-1%	7%	8%	2%	13
SMILES	TDP1 cell CPT	RORg inh	Gal4-VP16 FLuc	ELG1 repair inh	DT40 TDP1 no CPT	IL1B secr inh
Cc1cccc(C)c1NC(=O)NC1(C(=O)NCc2ccncc2)CCCCC1	-2%	-24%	-3%	-1%	0%	10
COc1cc(C)c(S(=O)(=O)NCCCn2ccnc2)cc1C	15µM*	/	/	-11%	18µM*	32
C[C@]12CCC3C(CC[C@H]4CCCC[C@]34C)C1CC[C@@]2(O)CNCCO (stereo partly specified)	13µM*	13%	-2%	-4%	?	2
COc1ccc(N(C(=O)c2snc(C(N)=O)c2N)C(C(=O)NCc2ccccc2)c2ccc(O)cc2)cc1 (stereo unspecified)	?	16%	23%	8%	23µM*	-21
Cc1cc(C)c2c(-n3cccc3)c(C(=O)NCCCN3CCCCC3C)sc2n1 (stereo unspecified)	?	/	/	/	-89%	/
FC(F)(F)c1nnc(-c2ccccc2)nc1N1CCOCC1	-2%	23%	-5%	3%	-10%	4
CCCn1c(SCC(=O)Nc2nc3ccccc3s2)nc2c1c(=O)n(C)c(=O)n2C	23µM*	0%	-2%	-18%	23µM*	0
N#CC(c1cccc(Cl)c1)c1ccc2c(C(F)(F)F)cc(C(F)(F)F)nc2n1 (stereo unspecified)	1.5µM*	5µM*	4µM*	/	1.6µM*	-105*
COc1ccc(C2C(Oc3ccccc3)C(=O)N2c2cc(C)ccc2C)cc1OC (stereo unspecified)	0%	-16%	-10%	?	-4%	?
O=C(CN1CCN(S(=O)(=O)c2ccc(F)cc2)CC1)Nc1ccc(Cl)c(C(F)(F)F)c1	18µM*	?	?	?	9.2µM*	-60*
CCN(c1ccccc1)S(=O)(=O)c1ccc(OC)c(NC(=O)C2CC(=O)N(Cc3ccccc3)C2)c1 (stereo unspecified)	?	?	-12%	-15%	?	-54*
CC1Cc2cc(/C=C3/SC(=S)NC3=O)ccc2O1 (stereo unspecified)	0%	-29%	?	?	18µM*	18
O=C(c1ccccc1)c1ccc(Sc2ccc([N+](=O)[O-])cc2)cc1	?	-12%	0%	12µM*	?	-16
Cc1cc(C(=O)OCC(=O)N2CC(=O)Nc3ccccc32)c(C)n1-c1ccc(F)cc1	-23%	?	0%	?	?	-3
Cn1c(=O)c2c(-c3ccccc3)n(-n3cnnc3)cc2n(C)c1=O	26µM*	18µM*	?	?	?	-17
CC(=O)Nc1cccc(-c2cc(N3CCN(CCO)CC3)n3nccc3n2)c1	-11%	/	/	/	-2%	2
COc1ccc(SCC(c2ccccc2)N2CCN(CC(C)C)CCC2=O)cc1 (stereo unspecified)	/	-13%	-4%	/	/	/
C[C@]12c3[nH]c4cc(-c5ccco5)ccc4c3CCN1C(=O)[C@@H](CC(=O)NCCc1ccccn1)C[C@@H]2C(=O)N1CCOCC1	?	/	/	-2%	?	10
COc1ccc(C(=O)/C=C/Nc2ccc([N+](=O)[O-])cc2)cc1	-7%	-6%	-8%	?	-2%	-12
CN1CCC[C@@H](CC2c3ccccc3Sc3ccccc32)C1	/	-5%[2.98 µM]	-12%[17 µM]	/	/	/

Screening data (PubChem)
